# Bioassay records as filed in PubChem BioAssay.
# D1 agonist – activates the human D1 dopamine receptor; P21728; HEK293 T-REx D1 cells, calcium flux, agonist mode; activation, % at 2 µM; hit rate 1% among 360,000; AID 504660; note: 0% is about no effect
#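 Inducible HEK293 T-REx D1 cells, force-coupled to calcium signalling, were plated at 4000 cells/well with tetracycline and held overnight at 30 C. After no-wash calcium dye loading, compound-evoked calcium rise over 180 s flagged agonists.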
# Epigenetic reg – derepresses silenced GFP reporter in murine cells. murine LDR cells, GFP reporter derepression, 30 h. Potency, µM (top dose mostly 53.9 µM), inactives show at the highest dose GFP activation, usual class: activators. hit rate 0.2% among 280,000. AID 1865; active = well fitted activation curve with a large enough effect; inconclusive = small, poorly fitted or top-dose-only effect; note: potency is the fitted concentration of half-maximal effect; % of control where 0% means no effect; nearly all actives have a fitted effect of over 60% in size
#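 Murine LDR cells bearing a silenced CMV-driven GFP reporter were exposed to compound for 30 h at 37 C. After PBS washes, GFP-positive cells (20-120 um objects) counted by laser-scanning microplate cytometry.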
# TRHR agonist – activates the human TRH receptor | P34981 | TRHR cells, calcium flux fluo-8, FDSS agonist mode | activation, % at 2 µM | hit rate 0.18% among 360,000; note: 0% is about no effect
# Target sequence (P34981 whole entry, looked up): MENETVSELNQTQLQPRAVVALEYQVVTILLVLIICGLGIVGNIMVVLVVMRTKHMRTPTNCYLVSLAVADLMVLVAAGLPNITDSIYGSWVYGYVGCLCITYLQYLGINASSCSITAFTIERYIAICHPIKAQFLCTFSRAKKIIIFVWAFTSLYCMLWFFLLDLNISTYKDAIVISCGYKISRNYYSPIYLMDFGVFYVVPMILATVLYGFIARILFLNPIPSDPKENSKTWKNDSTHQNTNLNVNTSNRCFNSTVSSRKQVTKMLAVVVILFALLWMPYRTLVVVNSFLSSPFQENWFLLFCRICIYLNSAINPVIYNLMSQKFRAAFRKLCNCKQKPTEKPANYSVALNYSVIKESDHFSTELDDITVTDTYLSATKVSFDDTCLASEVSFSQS
#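 In this calcium-flux screen, cells bearing human TRHR are dye-loaded with fluo-8, baselined for 10 cycles, then exposed to library compounds; positive kinetic calcium responses during the agonist phase mark hits, with TRH as control.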
# TRHR enhancer – allosterically enhances the human TRH receptor | TRHR cells, fluo-8 calcium fluorescence, EC20 TRH enhancement | enhancement, % at 2 µM | hit rate 0.66% among 360,000 | AID 493056; in the data active = enhancement above about 30%; note: 0% is about no effect
#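 Enhancer read-out: after compound pinning and an initial kinetic agonist-mode read, an EC20 of TRH (10 nM final) was injected and fluo-8 calcium signal (Ex 480/Em 530) followed at 1 s/cycle for 100 cycles in TRHR-expressing cells.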
# D1 PAM – human D1 dopamine receptor positive modulation | P21728 | HEK293 TREx D1 cells, calcium flux, dopamine EC20 potentiation | potentiation, % at 10 µM | hit rate 0.036% among 360,000 | AID 504651; in the data active = potentiation above about 30%; note: 0% is about no effect
# D1 antagonist – blocks dopamine activation of the human D1 receptor; HEK293 TREx D1 cells, calcium flux, dopamine EC80; stronger effect = lower value; activity change, negative = inhibition, % at 10 µM; hit rate 3.2% among 360,000; in the data active = activity change below about -30%; note: % is set by controls: 0 for no effect and ±100 for the full control effect
#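 Kinetic fluorescence of a calcium dye serves as the read-out. D1-expressing Hek293 Trex cells, induced overnight at 30 C, are exposed to compound for 180 s before an EC80 dopamine addition, then read 180 s further.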
# Numbers without * were called inactive; ? = inconclusive; / = no result shown; [ ] = remark or other dose. Sampled rows, rich in hits. Any-hit rate of the full collection: about 4.6%. Cut-off read from the data, not from the text of the source, unless noted: active = activation above about 30%; inactive = the rest.
SMILES,D1 agonist,Epigenetic reg,TRHR agonist,TRHR enhancer,D1 PAM,D1 antagonist
COc1cccc(-n2c(=O)c3sccc3n(Cc3cc(=O)n4cc(Cl)ccc4n3)c2=O)c1,-1,-1%,-2,10,0,-32*
CCOC(=O)c1ccc(N2C(=O)c3n[nH]c(C)c3C2c2ccc(OC)c(OC)c2)cc1 (centres undefined),1,1%,0,3,-8,-37*
COc1ccc2c(c1)c1c(c(=O)n(-c3ccccc3)c(=O)n1CC(=O)Nc1ccc(F)cc1)n2C,0,3%,0,-4,-2,-1
CCc1ccc(C(C)NC(=S)NCc2ccc(F)cc2)cc1 (centres undefined),76*,/,9,-7,-1,3
Oc1ccccc1C1C=C(c2ccc3c(c2)OCO3)NC(c2c(F)cccc2Cl)N1 (centres undefined),12,/,1,4,2,32
CN1CCN(CCCNC(=O)c2cn(C)c3ccc(S(=O)(=O)N(C)C)cc3c2=O)CC1,4,2%,0,-4,-4,-6
Cc1ccc(N2C(=O)C3C(C(=O)c4ccccc4)=NN(c4ccccc4)C3C2=O)cc1 (centres undefined),117*,3%,-1,-1,-6,-11
Cc1cc(=O)oc2cc(OCC(=O)Nc3ccc(CN4CCOCC4)cc3)ccc12,3,/,0,5,12,16
CC(C)C[C@H](NC(=O)c1[nH]cnc1C(=O)N[C@H](C)c1ccccc1)C(=O)OC(C)(C)C,5,0%,1,-2,-4,26
Clc1cccc2c1CCN(Cc1nc(-c3cnccn3)no1)C2,0,0%,0,-17,-14,-90*
Cc1cc(C)c2c(=O)n(CC(=O)Nc3cccc(Cl)c3C)sc2n1,37*,-1%,4,-13,-7,-3
CCOC(=O)C(NC(=O)c1cccc(Cl)c1)(OCc1ccc(F)cc1)C(F)(F)F (centres undefined),13,0%,-3,13,-3,-35*
O=C(CCC(=O)N1CCN(c2ccccc2F)CC1)N1CCN(c2ccc(F)cc2)CC1,4,/,0,1,-1,-14
CCC(=O)[C@]12O[C@@]3(C4C(=O)OCCC41)N(CC)C(C)=C(C(=O)OC)C(c1ccccc1)N3C2=O (some centres undefined),/,1%[10.1 µM],/,/,/,/
O=C(c1ccoc1)N1CCC2(CC1)Oc1ccc(Cl)cc1C(=O)C21CC(c2cccnc2)=NO1 (centres undefined),5,-2%,2,-2,-9,-100*
Cc1ccc(/C=N/NC(=O)c2nnn(-c3nonc3N)c2CN(C)C)o1,0,/,-1,32*,-4,-14
O=C(NNC(=S)Nc1cccc2ccccc12)c1cccc(Br)c1,5,10%,0,-4,1,-5
O=S(=O)(c1cccc(NC(=S)N2CCN(c3cccc(Cl)c3)CC2)c1)C(F)F,3,0%,-1,3,-10,-4
CCOC(=O)CN1CCC(c2cc(-c3ccc(Cl)cc3)n[nH]2)CC1,13,/,3,-2,-6,-23
CCC1CCc2c(sc(NC(=O)C3c4ccccc4Oc4ccccc43)c2C(=O)OC)C1 (centres undefined),2,-1%,0,4,-3,-4
O=C(CSc1nnc2ccc(-c3ccc(F)cc3)nn12)N1CCCC1,2,0%,-1,3,-4,-32*
COc1ccc(N2CCN(C(=O)CCc3c(C)nc4cc(-c5cccc(F)c5)nn4c3C)CC2)cc1,0,1%,0,37*,0,21
COc1ccc(Cn2c(=O)c3c(nc(NCCO)n3C)n(C)c2=O)cc1,0,1%,0,-1,-5,-33*
COc1ccc(C(=O)NCCNc2ccc([N+](=O)[O-])cc2)cc1,-3,0%,-2,0,-4,/
Cc1ccccc1C(=O)Nc1cccc(OCc2cc(=O)n3cccc(C)c3n2)c1,0,-3%,0,-6,-1,-2
SMILES,D1 agonist,Epigenetic reg,TRHR agonist,TRHR enhancer,D1 PAM,D1 antagonist
NCCCC[C@@H]1NC(=O)[C@H](CCC(=O)O)NC(=O)c2cc([N+](=O)[O-])cc(I)c2SC[C@@H](C(=O)NCC(N)=O)NC1=O,-1,1%,0,10,-5,-44*
COc1cc(Cl)c(NC(=O)CCS(=O)(=O)c2ccc3c(c2)NC(=O)CO3)c(OC)c1,-2,1%,0,31*,-3,14
Cc1cc(C)cc(-n2c(C)cc(C(=S)N3CCOCC3)c2C)c1,2,0%,0,8,-2,-7
O=C(NCc1ccc(F)cc1)c1cccc(N2CCCS2(=O)=O)c1,1,-3%,0,-5,-2,-3
Cc1c(C)c2c(cc(C)c3c(-c4ccccc4)coc32)oc1=O,0,2%,0,5,1,19
Fc1ccc(Nc2nc3nonc3nc2Nc2cccc(C(F)(F)F)c2)cc1,24,-3%,7,-10,-3,-37*
Cn1c(SCC(=O)Nc2ccc(F)cc2)nnc1C1CC1,1,/,1,-4,-6,-1
O=C(Nc1ccncc1)C1CCN(S(=O)(=O)c2cccc(C(F)(F)F)c2)CC1,8,/,0,6,/,-44*
CCOc1ccc(Br)cc1CNCCSc1nnnn1-c1ccccc1,106*,-1%,7,-14,1,-38*
Cc1cc(/C=C2\SC(=S)NC2=O)c(C)n1-c1cccc(O)c1,34*,-1%,4,-4,-1,1
CCOC(=O)c1c(C)oc2nc(C)nc(NCCc3ccc(SC)cc3)c12,5,10%,0,12,-6,-32*
Cc1ccc(S(=O)(=O)CCC(=O)NCCN2C(=O)S/C(=C/c3ccc(F)cc3)C2=O)cc1,6,2%,0,-7,-6,-26
O=C(Nc1nnc(S(=O)(=O)N2CCCCC2)s1)c1cccc(Br)c1,30*,/,1,-1,-4,-5
CCOc1ccc(NC(=O)CC2C(=O)N(c3ccc(C)cc3)C(=O)N2Cc2ccc(OC)cc2)cc1 (centres undefined),0,-4%,0,45*,1,-3
Cc1ccc(C(C)C)c(OCc2ccc(C(=O)N/N=C/c3ccc(O)c(O)c3)cc2)c1,5,0%,-1,-4,4,-1
CCN(CC)CCNC(=O)c1ccc2c(=O)n(C3CCCC3)c(=S)[nH]c2c1,30*,4%,0,-2,-16,-40*
Cc1ccc(OCC(=O)OCCN2C(=O)c3ccccc3C2=O)cc1C,1,19%,0,-3,0,4
COc1ccccc1-n1c(SCC(N)=O)nnc1-c1ccc(S(=O)(=O)N2CCCCC2)cc1,2,2%,0,-2,3,2
COc1ccc(CN(C)CC(=O)c2c(N)n(Cc3ccccc3)c(=O)n(C)c2=O)c(OC)c1,-2,-2%,1,2,-6,-4
C/C(=N\NC(=O)c1ccc(Cl)c(Cl)c1)c1ccccn1,4,/,0,-2,-2,-38*
Cc1cc(C)c(NC(=O)CSc2n[nH]c(-c3ccccc3Cl)n2)c(C)c1,6,-5%,0,4,3,-18
CCOc1ccc(N2CC(NC(=O)c3ccc4c(c3)OCO4)CC2=O)cc1 (centres undefined),-1,0%,0,-4,0,/
CCn1cc(C(=O)NCCCOC)c(=O)c2cc(S(=O)(=O)N(C)C3CCCCC3)ccc21,0,-1%,0,4,1,8
COc1ccc(-c2cc(C(=O)NCCc3ccccc3)c3cc(C(C)C)ccc3n2)cc1,7,4%,1,-4,-2,12
